The list is not random: actives were taken first. Their share in the collection is about 1.4%.
Integrin act MD: activators of alpha7 integrin expression for muscular dystrophy. AID 624291. alpha7betagal myoblasts, beta-gal FDG fluorescence, 48 h. 350,000 tested, 0.064% active. Potency, µM (titrated, usually from 38.3 µM), for the others: at the top dose activation, most hits filed as activators;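 note: potency is the fitted concentration of half-maximal effect; 100% = response of the positive control SU9516; nearly all actives have a fitted effect of over 60% in size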
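Alpha7betagal+/- myoblasts (passage 13) were plated 16-24 hr, then exposed to compounds (1:260 dilution of DMSO stock) for 48 hours at 37C. After MPER lysis, β-galactosidase reporter activity was read as FDG fluorescence (ex 480/em 540) after 30 minutes.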
IL-2 act: IL-2 activation; IL-2 activation reporter assay, cell-based qHTS; stimulated with anti-CD3/CD4/CD28 beads; in transgenic mouse T cells; 360,000 tested, 0.065% active; activation, % (series mostly up to about 46 µM); in the data active = activation above about 50%; inconclusive = mostly about 30% to 49%; note: 0% is about no effect
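Readout: EGFP and DsRed signals by fluorescent plate cytometry. Unstimulated transgenic mouse T cells received compound 60 min before antibody-bead stimulation, then incubated 18 h at 37 degrees C.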
N370S GC: inhibits or activates N370S mutant glucocerebrosidase. P04062. N370S GC spleen homogenate, 4MU-glucoside fluorescence. Potency, µM (series often up to 59.4 µM), inactives show at the highest dose activity change, negative = inhibition, hits mostly inhibitors. 330,000 tested, 0.092% active;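 note: potency is the fitted concentration of half-maximal effect; 0% = full enzyme activity and -100% = no enzyme basal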
BRCA1 expr up: activators of BRCA1 expression. MCF7-BRCA1-FFLuc reporter, luminescence, 48 h; response scale: scaled: vehicle 0%, 10 µM genistein 100%. Potency, µM (highest dose often 46.1 µM), inactives show at the top dose activation, usual class: activators. 380,000 tested, 1.1% active; note: potency is the fitted concentration of half-maximal effect; nearly all actives have a fitted effect of over 80% in size
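MCF7-BRCA1-FFLuc, 2000 cells/well; 2 h attach, 37 °C/5% CO2; compound 48 h; luciferase substrate 15 min; luminescence end-point. Norm. to genistein 10 microM max activation and DMSO; concentration-response curves fitted.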
Nrf2 activator: activates Nrf2 signaling; AID 624171; 410,000 tested, 0.31% active; AREc32 ARE-luciferase reporter (MCF7-derived line), luminescence, 24 h; Potency, µM (doses to about 46.1 µM), inactives show at the highest dose activation, hits mostly activators; note: potency is the fitted concentration of half-maximal effect; % of control where 0% means no effect; nearly all actives have a fitted effect of over 65% in size
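ARE-driven firefly luciferase activity in AREc32 cells measured after a 24 hr compound exposure at 37 deg C, using Steady-Glo reagent and a 30 min room-temperature hold.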
BCR signal inh: inhibitors of chronic active B-cell receptor signaling | ABC-DLBCL IkBa-CBG/CBR reporter, luminescence ratio, 4 h | Potency, µM (doses to about 46.1 µM), for inactives: top-dose activity change, negative = inhibition, usual class: inhibitors | 340,000 tested, 0.05% active | AID 493014; active = well fitted inhibition curve with a large enough effect in the signal ratio, with a control signal flat, not every such curve was filed as active; inconclusive = small, poorly fitted or top-dose-only effect, or effect the other way, or a change in a side signal; the % refers to the signal ratio;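 note: potency is the fitted concentration of half-maximal effect; plate controls were basal doxycycline-induced cells for no effect and cells given 10 µM MG132 for full effect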
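TMD8 human ABC-DLBCL cells with doxycycline-inducible IκBα–green luciferase fusion and unfused red luciferase, in 0.5% FBS medium; compounds up to 46 uM, 4 h at 37C. Green/red luminescence ratio, filter-overlap corrected, fitted to concentration-response curves.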
* marks the source's active call; other numbers are inactive results. Unless noted, calls come from the whole dose curve; as a rule, active = well fitted curve in the direction sought with a large enough effect; inconclusive = small, poorly fitted or top-dose-only effect, or another doubt; inactive = no such curve, though single readings can be large; an effect the other way counts as inactive or inconclusive.

What do the screens show for `C=C1C(=O)O[C@H]2C1CC[C@@](C)(O)C13C=CC(C)(C21)C1(C3)C(=O)O[C@@H]2C3C(C)=CCC3[C@](C)(O)C[C@H](OC(C)=O)C21` (some centres undefined)?
Integrin act MD: -43.5%; IL-2 act: 5.8; N370S GC: -1.2%; BRCA1 expr up: -35.2%; Nrf2 activator: 15.8µM*; BCR signal inh: inconclusive

What do the screens show for `COc1ccc(N(C(=O)c2cc3ccccc3oc2=O)C2C=CS(=O)(=O)C2)cc1` (centres undefined)?
Integrin act MD: -23.8%; IL-2 act: -0.6; N370S GC: -4.0%; BRCA1 expr up: -24.7%; Nrf2 activator: 17.8µM*; BCR signal inh: 6.2%

Results for CCc1ccc(C(=O)NC(=S)Nc2ccc3c(c2)OCCO3)cc1 ?
Integrin act MD: -12.6%; IL-2 act: -0.2; N370S GC: 9.3%; BRCA1 expr up: 6.31µM*; Nrf2 activator: 3.9%; BCR signal inh: -2.3%

How did COc1ccc(S(=O)(=O)N(C)c2ccc(C(=O)Nc3ccccc3C(=O)N3CCOCC3)cc2)cc1OC do in these assays?
Integrin act MD: -15.9%; IL-2 act: -5.6; N370S GC: 0.3%; BRCA1 expr up: -4.8%; Nrf2 activator: -0.1%; BCR signal inh: -8.9%

How did COc1ccc2cc(C(=O)c3ccccc3)c(=O)oc2c1 do in these assays?
Integrin act MD: 9.7%; IL-2 act: -3.2; N370S GC: 11.2%; BRCA1 expr up: 74.0%; Nrf2 activator: 22.9%; BCR signal inh: -0.4%

Results for COc1ccc2sc3ccccc3c(=O)c2c1 ?
Integrin act MD: -10.5%; IL-2 act: -1.1; N370S GC: 9.0%; BRCA1 expr up: 5.62µM*; Nrf2 activator: inconclusive; BCR signal inh: 5.9%

Results for COc1ccc(NC(=O)c2cn(-c3ccccc3)nc2-c2cc3ccccc3o2)cc1 ?
Integrin act MD: 13.4%; IL-2 act: -0.1; N370S GC: 3.8%; BRCA1 expr up: -2.6%; Nrf2 activator: 0.1%; BCR signal inh: 0.1%

How did Cc1ccc(N(C(=O)CCl)C(C(=O)NC2CCCCC2)c2cccnc2)cc1C (centres undefined) do in these assays?
Integrin act MD: -68.4%; IL-2 act: -6.7; N370S GC: -18.3%; BRCA1 expr up: -81.8%; Nrf2 activator: 14.1µM*; BCR signal inh: inconclusive

How did N#Cc1ccc2sn(-c3ccccc3)c(=O)c2c1 do in these assays?
Integrin act MD: -10.8%; IL-2 act: 0.9; BRCA1 expr up: 11.2µM*; Nrf2 activator: 9.7%

What do the screens show for `O=C(N/N=C/C(Br)=C/c1ccccc1)NC1CCCCC1`?
Integrin act MD: -45.0%; IL-2 act: -3.1; N370S GC: 2.1%; BRCA1 expr up: 56.8%; Nrf2 activator: inconclusive; BCR signal inh: inconclusive

Results for CCOC(=O)c1c(C)[nH]c(N=Nc2ccc(OC)cc2)c1C ?
Integrin act MD: 26.9%; IL-2 act: 0.4; N370S GC: -6.5%; BRCA1 expr up: 6.31µM*; Nrf2 activator: 3.3%; BCR signal inh: inconclusive

Results for O=C(c1ccc(F)cc1)c1cc2ccccc2o1 ?
Integrin act MD: -20.4%; IL-2 act: -0.1; N370S GC: -1.2%; BRCA1 expr up: 11.2µM*; Nrf2 activator: 11.7%; BCR signal inh: inconclusive

What do the screens show for `CCOC(=O)c1cc(-c2ccc(N)cc2)sc1N`?
Integrin act MD: -26.3%; IL-2 act: -3.4; N370S GC: -21.5%; BRCA1 expr up: inconclusive; Nrf2 activator: -0.5%; BCR signal inh: -4.1%

What do the screens show for `O=c1[nH]c(/C(Cl)=C/c2cc(Cl)ccc2O)nc2cc(Cl)ccc12`?
Integrin act MD: -24.1%; IL-2 act: 0.0; N370S GC: 3.8%; BRCA1 expr up: -62.4%; Nrf2 activator: 8.91µM*; BCR signal inh: inconclusive

Screening results (PubChem)
